Compounds without any hit were thinned out: in the full panel of roughly 83,000, 20% have a hit.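 Assay: single dose, 48 h. Readout: percent growth (0 = no net growth; negative = cell death). Active: <10.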 A number with no mark means an inactive call. Activity calls are given as the source filed them.

The first experiment has as its system MALME-3M melanoma. Briefly: NCI-60 one-dose screen, 48 h (100 = growth as untreated, 0 = no growth, -100 = all killed). To be noted: 10 µM unless noted.
As for `CN1CCCN(CCNc2nccc(-c3c(-c4cccc(O)c4)nc4sccn34)n2)S1(=O)=O`, the growth was 9.87% (active).

On to `CCN(CC)c1ccc(/C=C2/NC(=O)NC2=O)cc1`, for which the growth is 42%.

With `CCOC(=O)c1ccc2c(c1)[n+](=O)c(C(=O)c1ccc3ccccc3c1)c(C(F)(F)F)n2[O-]`, the growth was -69.1% (active).

In another experiment the test system is MDA-MB-231 breast. The experiment is described as above. As to conditions: 10 µM unless noted.
As for `COc1cc(C2CC(=O)Nc3c2cnn3C)cc(OC)c1OC` (centres undefined), the growth was 118%. On the same count and under the same terms, the same measure for `C=C(c1ccc(C(=O)NCCCn2ccnc2)cc1)c1cc2c(cc1C)C(C)(C)CCC2(C)C`: 28.7%; for `Nc1c(Br)cc2c(c1Br)Cc1cc(Cl)ccc1-2`: 70%.

For `CCCCCCCCCCCCNC(=O)N[C@H](C(=O)N[C@H]1/C=C/CCNC(=O)/C=C/[C@H](C)NC1=O)C(C)C`, the growth was -44.7% (active). Same read-out and setting: then `C=C(C)[C@@H]1CC[C@]2(C(=O)NS(=O)(=O)c3ccccc3)CC[C@]3(C)[C@H](CC[C@@H]4[C@@]5(C)CC[C@H](OC(=O)NS(=O)(=O)c6ccccc6)C(C)(C)[C@@H]5CC[C@]43C)[C@@H]12`, with 39.7%; and `FC(F)(F)c1cc(-c2nnc3n2N=C(Cl)CS3)cc(C(F)(F)F)c1`, with 112%; and `Cc1cc(-c2ccccc2)on1`, with 105%.

`CNC(=O)c1c(NC(=O)c2cccc(C(F)(F)F)c2)sc2c1CCC(=O)C2`: the growth is -41.2% (active). The same measure, in the same setting: the same measure for `COc1ccccc1/C=C/C(=O)CCC(=O)O`: 114%; for `CCc1c(C)c2ccc(O)c(-c3cc(-c4ccccc4)c(C#N)c(=O)[nH]3)c2oc1=O`: 72.6%. For `O=C1OCC2=C1C(c1ccccc1)c1cc3c(cc1N2CCO)OCO3` (centres undefined), the growth is 52.2%.

For the origin of these results see PubChem BioAssay (NCI).
